Compound activity: PubChem BioAssay, several laboratories
Mtb betalactam = beta-lactam sensitization of Mtb H37Rv, H37Rv. inhibition, % at 25 µM. M. tuberculosis H37Rv growth with meropenem, percent inhibition. 330,000 tested, 0.27% active; call rule not given here;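 also: growth measured after seven days incubation then overnight dye step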
CCHF vOTU inh = CCHFV vOTU protease inhibitors, primary screen, biochemical, Pep-AMC substrate, fluorescence; inhibition, % at 11.5 µM; AID 651958, 2012; 370,000 tested, 0.55% active; in the data active = inhibition above about 30%
Mtb BioA inh = M. tuberculosis BioA enzyme inhibitors, primary screen, biochemical, plate reader, single point, HTS; 7,8-diaminopelargonic acid synthase BioA (Mycobacterium tuberculosis); purified M. tuberculosis BioA enzyme; inhibition, % at 9.99 µM; 360,000 tested, 0.096% active; AID 602481, 2012; in the data active = inhibition above about 40%
Yp Topo-I inh = Yersinia pestis topoisomerase I inhibitors, primary screen, biochemical, cleavage product accumulation, plate reader, single point | DNA topoisomerase I (Yersinia pestis CO92) | Y. pestis Topo-I cleavage product accumulation | activity, % at 10 µM | 360,000 tested, 0.064% active | AID 504884, 2011; in the data active = activity above about 50%, passing the limit was not always enough
RecA intein inh = Mtb RecA intein splicing inhibitors, primary screen, biochemical, fluorescence, HTS; Protein RecA (Mycobacterium tuberculosis (strain ATCC 25618 / H37Rv)), P9WHJ3; 290,000 tested, 0.75% active; cell-free RecA intein splicing; inhibition, % (concentration not given with the values); in the data active = inhibition above about 30%
BJeLR lethal = MLPCN primary cell-based screen for lethality selective to Ras in HRASV12 cells. BJeLR (HRASV12) viability, CellTiter-Glo ATP luminescence, 48 h. inhibition, % (no concentration beside the values). 300,000 tested, 0.17% active; in the data active = inhibition above about 50%
Of the large screens only hits and unclear results are named; the others gave an inactive call. Most compounds without a hit are left out; they make up all but 1.1% or so of the library.

O=C(CSc1nc2ccccc2nc1SCC(=O)N1CCCCC1)N1CCCCC1	none
CCN1/C(=C/C=C/C=C/C=C/c2sc3ccccc3[n+]2CC)Sc2ccccc21	BJeLR lethal 63
Cc1cc(C(=O)N/N=C/c2c(C)[nH]n(-c3ccccc3)c2=O)n[nH]1	RecA intein inh 55
O=[N+]([O-])c1cnccc1Nc1cccc(F)c1	none
CC1CN(N=Cc2ccc([N+](=O)[O-])o2)C(=N)O1 (stereo unspecified)	none (no result: Mtb betalactam, RecA intein inh, BJeLR lethal)
CCCCN1CC(COCc2ccccc2)Oc2cccc(F)c2S1(=O)=O (stereo unspecified)	Yp Topo-I inh 59 (no result: Mtb betalactam, RecA intein inh, BJeLR lethal)
C[C@H](CO)N1C[C@H](C)[C@H](CN(C)C(=O)Cc2ccccn2)Oc2cc(-c3cccc(C(=O)N(C)C)c3)ccc2S1(=O)=O	none (no result: Mtb betalactam, CCHF vOTU inh, Yp Topo-I inh, RecA intein inh, BJeLR lethal)
CC(=O)Nc1cc(OC(C)=O)c2nonc2c1OC(C)=O	CCHF vOTU inh 101 (no result: RecA intein inh, BJeLR lethal)
COc1cccc(C(=O)OCCN2C(=O)c3ccccc3C2=O)c1OC	none
CCCNC(=O)C[C@@H]1C[C@@H]2c3cc(NC(=O)Cc4ccncc4)ccc3O[C@@H]2[C@@H](CO)O1	none (no result: Mtb betalactam, CCHF vOTU inh, Yp Topo-I inh, RecA intein inh, BJeLR lethal)
Cn1c(=O)c([N+](=O)[O-])c(N2CCSCC2)c2ccccc21	none (no result: RecA intein inh)
Cc1[nH]n(-c2ccccc2)c(=O)c1/C=N/N1CCOCC1	RecA intein inh 46
CN1C(=O)C(Cc2ccc3c(c2)OCO3)C(=O)N(C)C1=O	RecA intein inh 30 (no result: CCHF vOTU inh, Mtb BioA inh, Yp Topo-I inh)
Cc1ccc(S(=O)(=O)N[C@@H]2CC[C@H](CCn3cc(C4CCCCC4)nn3)O[C@H]2CO)cc1	none (no result: Mtb betalactam, CCHF vOTU inh, Yp Topo-I inh, RecA intein inh, BJeLR lethal)
CC(=O)/C=C1/C(=O)Nc2ccccc21	RecA intein inh 62 (no result: Mtb BioA inh)
Cc1[nH]n(-c2ccccc2)c(=O)c1/C=N/Nc1nncc(-c2ccccc2)n1	BJeLR lethal 57
C#CCOCCOCCOCCNc1nc(N2CCN(C(=O)CCCCCCCCCCNC(=O)[C@H](CCCCN)n3cc(C[C@@H](C)CC)nn3)CC2)nc(N2CCN(C(=O)CCCCCCCCCCNC(=O)[C@H](CCCCN)n3cc(C[C@@H](C)CC)nn3)CC2)n1	RecA intein inh 66 (no result: CCHF vOTU inh)
CC1=CC2(O)OCCN(CCO)C2=CC1=O (stereo unspecified)	RecA intein inh 66
COc1cccc(C=O)c1OCCN1C(=O)c2ccccc2C1=O	Mtb BioA inh 65
CC(C)c1ccc(N(CC(=O)NCc2ccc(F)cc2)C(=O)c2snc(C(N)=O)c2N)cc1	Yp Topo-I inh 67
CC1C/C(=C/c2cccn2C)C(=O)/C(=C/c2cccn2C)C1 (stereo unspecified)	none (no result: RecA intein inh)
Cc1nc(N)nc(N)c1CCCc1ccc(Cl)c(Cl)c1	BJeLR lethal 57
Cc1cccc(Cn2ncc(Cl)c(Cl)c2=O)c1	RecA intein inh 55
Cc1ccc(-c2ccc3c(c2)O[C@H](CN(C)Cc2cccnc2)[C@H](C)CN([C@@H](C)CO)S3(=O)=O)cc1	none (no result: Mtb betalactam, CCHF vOTU inh, Yp Topo-I inh, RecA intein inh, BJeLR lethal)
Oc1ccccc1N=Nc1nc(-c2ccccc2)c(-c2ccccc2)[nH]1	BJeLR lethal 67
CCOC(=O)c1nnc(-c2ccc(C)cc2)nc1Sc1ccccc1Cl	none
COC(=O)C[C@H]1CC[C@@H]2[C@@H](COc3ccc(NS(=O)(=O)c4ccc(C)cc4)cc3C(=O)N2C)O1	none (no result: Mtb betalactam, CCHF vOTU inh, Yp Topo-I inh, RecA intein inh, BJeLR lethal)
CCCCCCOc1ccc(C(=O)n2cnc(N)n2)cc1	RecA intein inh 54
O=C(C[C@@H]1CC[C@@H]2[C@H](COC[C@H](O)CN2C(=O)c2ccccc2)O1)NCc1ccc(-c2ccccc2)cc1	none (no result: Mtb betalactam, CCHF vOTU inh, Yp Topo-I inh, RecA intein inh, BJeLR lethal)
Cc1cccc(Sc2c(C=O)c3ccccc3n2C)c1	RecA intein inh 30
CC(=O)c1cc2c(cc1NC(=O)c1ccc(-n3nc(C)cc3C)cc1)OCO2	none (no result: Mtb betalactam, RecA intein inh, BJeLR lethal)
CC[N+](C)(C)CC/C=C1/c2ccccc2Sc2ccc(Cl)cc21	none
O=C(NC(=C(Cl)Cl)S(=O)(=O)c1ccc(Cl)cc1)c1ccccc1	RecA intein inh 30
Cc1ccc(Sc2ncccc2[N+](=O)[O-])cc1	none
